Results reported in PubChem BioAssay (Tox21).
Results filed as inconclusive are left out. Where a call stands in place of a potency, no number is given. Active and inactive are the calls of the source. The call rests on the fitted dose curve; in most records, active means well fitted cell-killing curve with a large enough effect in the repeat runs; inconclusive means weak or mixed curves, or effect the other way; inactive means flat fitted curve, though single readings scatter.

How the values were obtained:
[1] = cAMP Responsive Elements (CRE) small molecule antagonists, cell-based qHTS assay: qHTS cell viability counter screen (AID 2060913); further: nearly all actives have a fitted effect of over 40% in size
Summary of the method: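 Cytotoxicity counter screen multiplexed with the CRE-bla antagonist read: HEK293T cells in DMEM with dialyzed FBS and 25 mM HEPES were treated 3 hrs under 0.25 uM final NKH477, then viability measured by CellTiter-Glo luminescence.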

[2] = cAMP Responsive Elements (CRE) small molecule agonists, cell-based qHTS assay: qHTS cell viability counter screen (AID 2060914); further: nearly all actives have a fitted effect of over 50% in size
Summary of the method: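 Cytotoxicity was measured as ATP luminescence (CellTiter-Glo, 30 min at room temperature) in the same wells as the CRE-bla FRET read-out. HEK293T CRE-bla cells had 3 h compound exposure at 37C/5% CO2.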

Structure (SMILES)	Potency [1]	Potency [2]
COC(=O)c1ccc(O)cc1	inactive	inactive
CC(=O)OCC(=O)NCCCOc1cccc(CN2CCCCC2)c1	inactive	inactive
[Cl][Pt-2]([Cl])([Cl])[Cl]	inactive	inactive
CC1COc2c(N3CCN(C)CC3)c(F)cc3c(=O)c(C(=O)O)cn1c23 (configuration not stated)	inactive	inactive
COc1ccc(-c2coc3cc(O)ccc3c2=O)cc1	inactive	inactive
CS(=O)(=O)OCCCCOS(C)(=O)=O	inactive	inactive
CN1[C@@H]2CC(OC(=O)[C@H](CO)c3ccccc3)C[C@H]1[C@@H]1O[C@@H]12 (some centres not stated)	inactive	inactive
C=C(C)[C@@H]1CC=C(C)C(=O)C1	inactive	inactive
CN1CCN(C(c2ccccc2)c2ccccc2)CC1	inactive	inactive
CN(C)CCn1nnnc1SCC1=C(C(=O)O)N2C(=O)[C@@H](NC(=O)Cc3csc(N)n3)[C@H]2SC1	inactive	inactive
C1=CCC(c2ccccc2)CC1 (configuration not stated)	inactive	inactive
O=C1NCCN1	inactive	inactive
CCCCCCC1(C)CCC(=O)O1 (configuration not stated)	inactive	inactive
CCc1ccc(C)nc1	inactive	inactive
COC(=O)Nc1ccc(Cl)c(Cl)c1	inactive	inactive
O=C1c2ccccc2C(=O)c2cc(S(=O)(=O)O)ccc21	inactive	inactive
Cc1cccc(C)c1NC(=O)CN1CCCC1	inactive	inactive
Nc1cccc(C(F)(F)F)c1	inactive	inactive
CN(C)C(=O)CNC(=O)Cc1ccccc1	inactive	inactive
Oc1cccc(O)c1	inactive	inactive
CC(=O)OC1CCCCC1	inactive	inactive
